The text below walks through data of PubChem BioAssay AID463173 (ICCB-Longwood Screening Facility, Harvard Medical School, 2010).

The whole screen tested about 52,000 compounds, of which about 1,700 (3.3%) were called active. Shown is part of a subset that was picked to be rich in actives. A number with no mark means an inactive call. Cut-off read from the data, not from the text of the source: active = survival mostly below about 52% (no sharp cut-off); inactive = mostly above about 56%.

The test system of this experiment is Wild type. The experiment can be described thus: S. aureus survival, RN4220 and DeltatarO strains – OD600, teichoic acid synthesis inhibitors, primary screen (AID 463173). To be noted: S. aureus RN4220 wild type/DeltatarO growth, OD600, 18 h, hits give low values, screened at 18.75 µg/mL (by protocol).
As to `Cc1ccc(N(C(=O)c2cccc(C)c2)S(=O)(=O)c2ccc(Cl)cc2)cc1`, the survival is 65%.
As for `COC(=O)c1cc2oc(C)cc2n1Cc1ccc(Cl)cc1`, the figure is 72%.
As for `COc1ccc(C)cc1NC(=O)CSc1nc2ccccc2nc1N1CCOCC1`, the figure is 72%; as for `COC(=O)c1c(NC(=O)COc2c(C)cccc2C)sc2c1CCCC2`, 6% (active); as for `CC(C)Nc1nc2c(-c3cccc(Br)c3)nnn2c2ccccc12`, 74%.
Consider `Cc1ccc(N2CCN(c3nc4ccc(C)cc4n4nnnc34)CC2)c(C)c1`, for which the survival was 76%.
With `Cc1cn(C)c(CC(=O)NCc2cccc(Cl)c2)c1C(=O)O` the figure was -3% (active).
As for `Nc1nc2nc(-c3ccccc3)cc(=O)n2[nH]1`, the figure is 59%.
Consider `Cc1oc2ncnc(N3CCCCC3)c2c1C(=O)N1CCN(c2cccc(C(F)(F)F)c2)CC1`, for which the survival is 87%.
As for `CC(C)(C)OC(=O)N1CCC(c2c(C(=O)NC3CCN(Cc4ccccc4)CC3)cnn2-c2ccc(F)cc2F)CC1`, the figure is -4% (active); as for `CC(C)NC(=O)CSc1nc2ccccc2nc1N1CCCCC1`, -28% (active).
As for `COc1ccc(NC(=O)C(CC(C)C)NC(=O)C2CCCCC2)c(OC)c1` (stereo not drawn), the figure is 63%; as for `Cc1ccc(C(=O)n2nc(C)c(S(=O)(=O)N3CCOCC3)c2C)cc1`, 85%; as for `CCOc1ccccc1NC(=O)NC(CC)c1c(-n2cccc2)sc2c1CCN(C)C2` (stereo not drawn), 69%.
With `COC(=O)c1ccccc1NC(=O)COC(=O)c1ccco1` the figure was 108%; with `CC(C)OCCCn1c(SCC(=O)c2ccccc2)nc2c(sc3ccccc32)c1=O`, 72%; with `CC1CCN(S(=O)(=O)c2ccc3c(ccn3CC(=O)NCc3ccccc3F)c2)CC1`, 53%.
For `CC(C)NC(=O)CCSc1nc(-c2ccc3c(c2)OCO3)cc(C(F)(F)F)n1`, the survival is 77%.
As for `CCCn1c(SCC(O)c2ccccc2)nc2ccccc21` (stereo not drawn), the survival is 86%.
As for `Cc1nc2nc(SCC(=O)NCc3ccccc3)nn2c(C)c1Cc1ccccc1`, the figure is 0% (active).
As for `COc1ccc(NC(=O)c2csc3c2CCCCC3)cc1`, the figure is 72%; as for `CCCNS(=O)(=O)c1ccc(OCC(=O)NCc2ccccn2)cc1`, 122%; as for `C=CCN(CC=C)C(=S)Nc1ccc2nc(C)c(C)nc2c1`, 110%.
Regarding `Cc1ccc(NC(=O)c2cc(S(=O)(=O)N3CCCCC3)c[nH]2)cc1N(C)C`, the survival is 87%.
With `Clc1cccc(N2CCN(c3ncnc4c3nc3n4CCCCC3)CC2)c1` the figure was 3% (active).
With `Cc1ccc(C)c(N2CCN(C(=O)Cn3cnc4nc5c(cc4c3=O)CCCC5)CC2)c1` the figure was 76%; with `Cc1ccc(CN2CCC(CNC(=O)c3cnn(-c4ccccc4)c3C3CCN(C(=O)OC(C)(C)C)CC3)CC2)cc1`, 73%.
As for `O=C(c1ccco1)c1cn(CCOc2ccc(Cl)cc2)c2ccccc12`, the figure is 68%; as for `CC1CCc2c(sc3nc(SCC(=O)Nc4c[nH]c(=O)[nH]c4=O)[nH]c(=O)c23)C1` (stereo not drawn), 107%.
For the molecule `COc1cccc(NC(=O)CC2C(=O)OCCN2Cc2ccccc2)c1` (stereo not drawn), the survival is 161%.
Consider `CCCCn1cc(S(=O)(=O)c2ccc(CC)cc2)c(=O)c2cc(F)c(N3CCOCC3)cc21`, for which the survival was 73%.
As to `COc1ccc(CNC(=O)CN2C(=O)COc3ccc(S(=O)(=O)Nc4ccccc4)cc32)cc1`, the survival was 87%.
With `CCSc1nc2ccccc2c(OCc2ccccc2Cl)c1C(=O)OC` the figure was 75%.
As for `O=C(Nc1nnc(C(F)(F)F)s1)c1ccccc1`, the figure is 74%; as for `CCOC(=O)c1cccc(NC(c2nnc(-c3ccccc3)o2)c2ccccc2F)c1` (stereo not drawn), 87%.
As for `CCCn1c2ccccc2c2cnn(CC(=O)NCCCOC(C)C)c(=O)c21`, the figure is -6% (active); as for `CC(Sc1nc(-c2ccccc2)c(C#N)c(=O)[nH]1)C(=O)Nc1ccc(F)cc1` (stereo not drawn), 91%.
Regarding `Cc1ccc(C2C(C(=O)/C=C/c3ccccc3)=C(O)C(=O)N2CCO)cc1` (stereo not drawn), the survival is 99%.
As for `CCc1ccc(NC(=O)C(=O)NCC(c2cccnc2)N2CCN(C)CC2)cc1` (stereo not drawn), the figure is 111%; as for `O=C(CCc1ccccc1)NC1CC(=O)N(c2cccc(F)c2)C1` (stereo not drawn), 81%.
As for `Cn1cc(S(=O)(=O)N2CCCC2)cc1C(=O)Nc1ccc(C(F)(F)F)cc1`, the figure is 109%; as for `COC(=O)Cn1c(SCCOc2ccccc2OC)nc2ccccc21`, 91%.
As for `COc1ccc2c(c1)c1c(c(=O)n(Cc3ccccc3)c(=O)n1Cc1ccc(C)cc1)n2C`, the figure is 87%; as for `Cc1ccc(-n2ncc3c(N4CCN(c5ccccc5)CC4)ncnc32)cc1C`, 69%; as for `Cc1ccc(OCCn2c(CCNC(=O)C3CCCCC3)nc3ccccc32)cc1`, 65%.
For the molecule `CCC(=O)C1=C(c2ccc(F)cc2)N(C(=O)CC)n2c(nnc2C2CCCCC2)S1`, the survival was 78%.
With `CC(C(=O)NCc1ccccc1)n1ccc2cc(S(=O)(=O)N3CCCC3)ccc21` (stereo not drawn) the figure was -3% (active); with `CCCCNC(=O)CSc1nc2cc3c(cc2c(=O)n1CCCC(=O)NCCc1ccc(OC)c(OC)c1)OCO3`, 129%; with `CC(C)Cn1c(N2CCN(C(=O)Nc3ccc(Cl)cc3)CC2)nc2ccccc21`, 99%.
As for `COC(=O)c1c(NC(=O)CS(=O)(=O)c2ccc(C)cc2)sc2c1CCCC2`, the figure is -6% (active); as for `Cc1oc(-c2ccccc2Cl)nc1CS(=O)CC(=O)N1CCN(c2cccc(C(F)(F)F)c2)CC1` (stereo not drawn), 129%.
With `Cc1ccc(CNC(=O)Cn2c(SCC(=O)Nc3ccc(F)cc3)nc3ccccc32)cc1` the figure was 131%; with `CCOC(=O)CSc1nc(-c2ccc(C)cc2C)cc(-c2ccccc2)c1C#N`, 63%.
As for `Cc1ccccc1CN1CCCN(CC(=O)Nc2ccc3c(c2)OCCO3)S1(=O)=O`, the survival is 72%.
As for `COC(=O)c1ccc(-n2nnc(-c3nsc(NC(=O)c4ccc(Cl)cc4)n3)c2C)cc1`, the survival was 79%.
With `CCOC(=O)c1ccc2oc(=O)n(Cc3ccccc3)c2c1` the figure was 68%; with `Cc1cccc(OCCCCn2c(C3CC(=O)N(c4ccccc4Cl)C3)nc3ccccc32)c1` (stereo not drawn), 17% (active); with `c1ccc(CNc2nnnn2-c2ccccc2)cc1`, 106%.
With `Cc1cccc(Cn2c(SCc3ccc(C(=O)NCc4ccccc4F)cc3)nc3ccncc32)c1` the figure was 80%.
With `Cn1c(-c2ccc3c(c2)OCO3)cnc1NCc1cc(Cl)ccc1O` the figure was 112%.
With `CCOc1ccc(CCNC(=O)CS(=O)(=O)Cc2nc(-c3cccc(Cl)c3)oc2C)cc1`, the survival is 82%.
As for `CCOc1cc(C(=O)N2CC(=O)Nc3ccc(F)cc3C2c2ccccc2)cc(OCC)c1OCC` (stereo not drawn), the figure is 75%.
As for `CCc1ccc(-n2c(=O)c3c(C)c(C(=O)N(C)C)sc3n(Cc3cccc(C)c3)c2=O)cc1`, the survival was 80%.
With `CCN(CC)C(=O)C(C(F)(F)F)C(F)(F)F` the figure was 103%.
With `NS(=O)(=O)c1ccc(Nc2nc3nonc3nc2Nc2ccc(S(N)(=O)=O)cc2)cc1` the figure was 109%.
As for `COc1ccccc1C(=O)Nc1ccc(-c2nc3ccccc3s2)c(C)c1`, the figure is 82%; as for `Cc1ccc(NC(=O)C(=O)NCC(c2cccnc2)N2CCN(Cc3ccccc3)CC2)cc1` (stereo not drawn), 85%; as for `CC(C)c1ccc(OC(=O)c2cc(-c3ccccc3)on2)cc1`, 106%.
On to `CCC(C(=O)NC1CCCCC1)n1c(SCc2cccc(F)c2)nc2ccncc21` (stereo not drawn), for which the survival was 124%.
With `COc1cc(NC(=O)Cn2cc(S(=O)(=O)c3ccccc3)c(=O)c3ccccc32)cc(OC)c1` the figure was 78%; with `Cc1[nH]c2ccccc2c1C1(O)C(=O)N(Cc2ccccc2)c2ccc(Br)cc21` (stereo not drawn), 14% (active); with `COc1ccc(-n2c(SCC(=O)NCc3ccco3)nc3c([nH]c4ccccc43)c2=O)cc1`, 75%.
In the case of `CC1(C)CC(NC(=O)NCc2ccc3c(c2)OCO3)CC(C)(CNC(=O)NCc2ccc3c(c2)OCO3)C1` (stereo not drawn), the survival was 117%.
Regarding `CCOc1cc(CNc2ccc(C(=O)O)cc2)ccc1OCc1ccccc1`, the survival is 57%.
For the molecule `Cc1ccc(-n2nc(C)c(C(=O)NCCCN3CCN(c4cccc(Cl)c4)CC3)c2-n2cccc2)cc1`, the survival was -2% (active).
With `Cc1ccc(C2CCN(C(=O)Nc3ccc(Cl)c(Cl)c3)C2)cc1` (stereo not drawn), the survival was -3% (active).
As for `Cc1cccc(NC(=O)C2CCN(c3nnc(-n4c(C)ccc4C)s3)CC2)c1C`, the figure is 132%.
With `CC(=O)NCCc1nc2ccccc2n1CCCCOc1ccc(Cl)cc1` the figure was 95%; with `CCN1CCN(c2oc(-c3ccc(COc4ccc(OC)cc4)o3)nc2C#N)CC1`, 75%.
As for `Cc1cccc2nc(-c3ccccn3)c(Nc3ccc(F)cc3)n12`, the figure is 4% (active); as for `Cc1cccc(CNC(=O)Cn2ccc3cc(S(=O)(=O)N4CCCC4)ccc32)c1`, 69%; as for `CCc1ccc(CNC(=O)C(C)n2ccc3cc(S(=O)(=O)N4CCCCCC4)ccc32)cc1` (stereo not drawn), 75%.
Consider `COc1cccc(C(=O)Nc2nc3nc(C)c(Cc4ccccc4)c(=O)n3[nH]2)c1`, for which the survival was 105%.
Take `COc1ccc(-c2cc(C(=O)Oc3ccc(Cl)cc3)c3ccccc3n2)cc1`: the survival was 60%.
As for `CCC(Oc1ccc(F)cc1)C(=O)Nc1cc(-c2ccc(C)cc2)no1` (stereo not drawn), the figure is 64%; as for `O=C(CN(C(=O)c1csnn1)c1ccccc1)NCc1ccc2c(c1)OCO2`, 114%.
As for `COC(=O)c1ccccc1NC(=O)C1=C(C)C(=O)OC12CCCCCC2`, the figure is 91%.
As for `COc1ccc(-c2nc3scc(CCNS(=O)(=O)c4cccs4)n3n2)cc1`, the figure is 1% (active); as for `Cc1cn(C)c(CC(=O)N2CCN(c3ccccc3F)CC2)c1C(=O)O`, 69%.
Take `Cc1nn(-c2nc(-c3ccc(F)cc3)cc(C(F)(F)F)n2)c(C)c1Cl`: the survival was -2% (active).
With `CCOc1ccc(CCNC(=O)c2ccc3nc(N4CCC(C)CC4)sc3c2)cc1OCC` the figure was 73%; with `CCOC(=O)C1CCCN(c2c(C(=O)c3ccc(OCC)cc3)cnc3ccccc23)C1` (stereo not drawn), 0% (active); with `O=C(NCc1ccc(Cl)cc1)c1ccc2oc(=O)n(Cc3ccccc3)c2c1`, 129%.
